Assay: fission yeast growth modulation, primary screen, strain 972, OD600, 24 h, no modulator (AID 1090);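 also: basal condition with compound alone and no growth modifier present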
Settings: S. pombe 972 growth, higher = more signal, called active from +8 up or from −8 down
Also: test concentration not given here.

z-score, inactive:
CO[C@H]1O[C@H](CO)[C@@H](OC(=O)Nc2ccc(C(F)(F)F)cc2)[C@H](OC(=O)Nc2ccccc2-c2ccccc2)[C@H]1OC(=O)Nc1ccccc1-c1ccccc1 2.36, CCOC(=O)C1=C(C(=O)OCC)N(S(=O)(=O)CC[Si](C)(C)C)[C@H](c2ccccc2)CC1 1.83, CC(C)C(=C=CC[C@@H](O)c1ccccc1OCCO)C[C@@H](O)c1cc(Cl)cc(Cl)c1O -1.46, COc1ccc(C#Cc2ccc3c(c2)[C@]2(C(=O)N3)[C@H](C(=O)Nc3nc4ccccc4s3)[C@H]3C(=O)O[C@H](c4ccccc4)[C@H](c4ccccc4)N3[C@@H]2c2ccc(OCCO)cc2)cc1 2.06, CC(=O)n1cc(C(O)C2C=CC3C(=O)N(c4ccccc4)C(=O)C3N2Nc2ccccc2F)c2ccccc21 (stereo unspecified) -0.169, COCCOC(=O)N1C(=O)[C@@]2(c3cc(C#CC4(O)CCCCCC4)ccc31)[C@H](c1ccc(OCCO)cc1)N1[C@H](c3ccccc3)[C@H](c3ccccc3)OC(=O)[C@H]1[C@@H]2C(N)=O 0.926, COc1cc2c(cc1O)C(c1ccc(CN3CCCC3)cc1)N(Cc1ccc([N+](=O)[O-])o1)CC2 (stereo unspecified) -2.48, COc1ccc(CCNC(=O)[C@@]2(C)c3ccccc3C(=O)N(Cc3cc(C(F)(F)F)cc(C(F)(F)F)c3)[C@H]2c2ccc(CO)cc2)cc1 -0.836

Assay: S. cerevisiae growth modulation with rapamycin, primary screen, strain BY4716, OD600, 96 h (AID 1091)
Settings: higher = more signal, called active from +8 up or from −8 down

z-score, inactive:
O=C1C2C=CC(C(O)c3ccc([N+](=O)[O-])cc3)N(Nc3ccccc3)C2C(=O)N1c1ccccc1 (stereo unspecified) 0.495, CC(=O)NCCCC[C@@H]1NC(=O)[C@H]2C[C@@H](C(=O)NCCCCCC[N+](C)(C)C)[C@@H](c3ccc(O)cc3)N2C1=O -0.489, CCCC[C@H]1OB(O)C[C@H]2C1=C(COC)C[C@H]1C(=O)C=CC(=O)[C@H]12 -0.293, C[C@@H](OCc1ccccc1)C1NC(=O)[C@@]23C(=O)N[C@@H](Cc4ccccc4)C2[C@H](C)[C@@]2(C)O[C@H]2C3/C=C/C/C=C\CNC(=O)[C@H](Cc2ccccc2)NC1=O (stereo partly specified) -0.0389, C=CCC(OC(C)=O)[C@@H]1[C@@H](N(Cc2ccc(-c3cccc(C(F)(F)F)c3)o2)C(=O)c2cccc3ccccc23)c2cc(OCCCO)ccc2N1C(=O)c1ccc2ccccc2c1 (stereo partly specified) -0.549, COCCn1c(C(=O)N2CCCC2)cc2c1C[C@H]1CN(C(=O)c3ccccc3)[C@@](Cc3ccccc3)(C(=O)OC)[C@@H]21 0.573, C=CC[C@@]12N=C(c3ccc(OCCCO)cc3)O[C@@H]1c1ccccc1N(Cc1ccccc1)C2=O 1.86, C[C@]1(C(=O)NCC(F)(F)F)c2ccccc2C(=O)N(Cc2ccc(OC(F)(F)F)cc2)[C@H]1c1ccc(CO)cc1 -0.568, O=C1N(CCS(=O)(=O)c2ccccc2)c2ccccc2[C@@H]2OC(c3ccc(OCCCO)cc3)=N[C@]12CCS(=O)(=O)c1ccccc1 4.01, CN(C)CCCC[C@@H]1NC(=O)[C@@H]2C[C@H](C(=O)NCCCCCCNC(=O)CS)[C@H](c3cccc(OCCO)c3)N2C1=O -0.471, [N-]=[N+]=Nc1ccccc1[C@@H]1OC(c2ccc(OCCCO)cc2)=N[C@]1(Cc1ccccc1)C(N)=O -0.026, C=CC[C@]1(C(=O)N(C)C)COC(c2ccc(OCCCO)cc2)=N1 -0.95, O=C1O[C@@H](c2ccccc2)[C@@H](c2ccccc2)N2[C@@H](c3ccc(O)cc3)[C@]3(C(=O)Nc4ccc(C#CC5=CCCCC5)cc43)[C@@H](C(=O)N3CCCCCCC3)[C@H]12 0.694, CCCCC(=C=CC[C@@H](O)c1cccc(OCCO)c1)C[C@@H](O)COCc1ccccc1 -0.601, [N-]=[N+]=NCc1ccccc1C[C@]1(C(=O)O)COC(c2ccc(OCCCO)cc2)=N1 -0.0738, COC(=O)[C@]1(CO)N=C(c2ccc(OCCCO)cc2)O[C@@H]1c1ccccc1CN=[N+]=[N-] 1.85, COc1ccc(NN2C(C(O)c3cc(C(F)(F)F)cc(C(F)(F)F)c3)C=CC3C(=O)N(C4CCCCC4)C(=O)C32)cc1 (stereo unspecified) 0.518, CN(C)CCCC[C@@H]1NC(=O)[C@H]2C[C@@H](C(=O)NCc3ccc(F)cc3)[C@@H](c3ccc(O)cc3)N2C1=O -0.462
